Laboratory results published in PubChem BioAssay (NCI).
Compounds without any hit were thinned out: in the full panel of roughly 83,000, 20% have a hit.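 Step 1: grow cells in 96-well plates. Step 2: add test compound at a single concentration. Step 3: incubate 48 h. Step 4: record percent growth.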 Active and inactive are the calls of the source. How the source made its calls: active means growth percent below 10; inactive means the rest.

These compounds were tested on SNB-75 CNS (assay: NCI-60 one-dose screen, 48 h (100 = growth as untreated, 0 = no growth, -100 = all killed)). Conditions: 10 µM unless noted.
In the case of `ClCCN(CCCl)Cc1ccc(Nc2ccnc3cc(Cl)ccc23)cc1`, the growth is reported as 45.1% (inactive). For `N#CCCNc1ccccc1`, the growth was 88.6% (inactive). `C[C@]12CCc3sc(NCCc4ccccc4)nc3C1=CC[C@@H]1[C@@H]2CC[C@]2(C)C(=O)CC[C@@H]12` was tested, and the growth was 85.5% (inactive). In the case of `Cc1cnc(/C=C/C(=O)O)cc1-c1cc2c(cc1C)C(C)(C)CCC2(C)C`, the growth is reported as 62.5% (inactive). `C[C@@H]1CCC2[C@@H](C)[C@H](OC(=O)CCC(=O)NCCNC(=O)Cc3cc(=O)oc4cc(N(C)C)ccc34)O[C@@H]3O[C@]4(C)CC[C@@H]1C23OO4` (some centres not stated) was tested, and the growth was 60.9% (inactive). In the case of `CCN(CCO)C(Cc1ccccc1)c1ccccc1` (configuration not stated), the growth is reported as 99.8% (inactive). For `CC1=C2[C@@H](CC1)[C@]1(C)O[C@@](C(C)C)(C[C@H]1O)[C@H]2OC(=O)C1CC1c1ccccc1` (some centres not stated), the growth was 88% (inactive). In the case of `COC(=O)[C@@H](C)C[C@H](Cc1ccccc1)NC(=O)c1nc([C@@H](C[C@H](C(C)C)N(C)C(=O)[C@@H](NC(=O)[C@H]2C[C@H](O)CCN2C)C(C)C)OC(C)=O)sc1C(C)C`, the growth is reported as -9.05% (active). With `COc1cc(C=Nc2cc(Cl)cc(Cl)c2)ccc1N(CCCl)CCCl` the growth was 84.1% (inactive). With `COC(=O)[C@@H](C)C[C@H](Cc1ccccc1)NC(=O)c1csc([C@@H](C[C@H](C(C)C)N(C)C(=O)[C@@H](NC(=O)[C@H]2CCCN2C)C2CC2)OC(C)=O)n1` the growth was 28.9% (inactive). For `NC(=S)c1cn(C2OC(CO)C(O)C2O)c2ncnc(N)c12` (configuration not stated), the growth was -8.8% (active). For `O=C(N/N=C/c1ccc(N(CCCl)CCCl)cc1)c1cccc2ccccc12`, the growth was 76.7% (inactive). For `Oc1ccc2c3c1OC1[C@@H](O)CC[C@@]4(O)[C@@H](C2)N(CC2CCC2)CC[C@]314` (some centres not stated), the growth was 97.9% (inactive). With `CCOC(=O)[C@@H](C)C[C@H](Cc1ccccc1)NC(=O)c1csc([C@@H](C[C@H](C(C)C)N(C)C(=O)[C@@H](NC(=O)[C@H]2C[C@H](O)CCN2C)C(C)C)OC(C)=O)n1` the growth was 10.6% (inactive). `COC(=O)C12CC(NC(=O)c3csc([C@@H](C[C@H](C(C)C)N(C)C(=O)[C@@H](NC(=O)[C@H]4CCCCN4C)C(C)C)OC(C)=O)n3)(C1)C2` was tested, and the growth was 47% (inactive). In the case of `COC(=O)[C@@H](C)C[C@H](Cc1ccccc1)NC(=O)c1csc([C@@H](C[C@H](C(C)C)N(C)C(=O)[C@H](C)NC(=O)[C@H]2CCCCN2C)OC(C)=O)n1`, the growth is reported as 18.1% (inactive). For `O=C(CCCCCNC1=CC(=O)c2ccccc2C1=O)NCCC[Te]c1ccccc1`, the growth was -26% (active). With `CC(=O)O[C@H](C[C@H](C(C)C)N(C)C(=O)[C@@H](NC(=O)[C@H]1CCCCN1C)C(C)(C)C)c1nc(C(=O)N[C@@H](Cc2ccccc2)C[C@H](C)C(=O)O)cs1` the growth was 17% (inactive). `COc1ccc(/C=C\c2cc(OC)c(OC)c(OC)c2)cc1OCC(=O)Nc1nc2ccc(F)cc2s1` was tested, and the growth was 15.6% (inactive). `COc1ccc(C(=O)c2cc(OC)c(OC)c(OC)c2)cc1OC(C)=O` was tested, and the growth was 40.4% (inactive). In the case of `C[C@]12C[C@@H](CO)[C@H](O)C[C@@H]1CC[C@@H]1[C@@H]2CC[C@]2(C)[C@@H](O)CC[C@@H]12`, the growth is reported as 107% (inactive). `N#CC1(C#N)C(c2ccc(N(CCCl)CCCl)cc2)OC23CCCCC2C1(C#N)C(=N)O3` (configuration not stated) was tested, and the growth was 63.3% (inactive). In the case of `O=[N+]([O-])c1ccc([Se]C2CCCCC2Cl)c([N+](=O)[O-])c1` (configuration not stated), the growth is reported as -39.9% (active). For `COc1ccc(-n2c(C)nc3cc(OC)c(OC)cc3c2=O)cc1OC`, the growth was 92.2% (inactive). `O=[As](O)(O)c1ccccc1[As](=O)(O)O` was tested, and the growth was 116% (inactive). With `COC(=O)[C@@H](C)C[C@H](Cc1ccccc1)NC(=O)c1csc([C@@H](C[C@H](C(C)C)N(C)C(=O)C2(NC(=O)[C@H]3CCCCN3C)CC2)OC(C)=O)n1` the growth was 26.5% (inactive). `CN1C(=O)C23CC4(C56CC78SSC(CO)(C(=O)N7C5Nc5ccccc56)N(C)C8=O)c5ccccc5NC4N2C(=O)C1(CO)SS3` (configuration not stated) was tested, and the growth was -100% (active). In the case of `CCNc1nc(Cl)nc(NCC)n1`, the growth is reported as 93.6% (inactive). `COc1ccc(C2=CC(c3ccc(OC)c(OC)c3)c3c(c4ccccc4oc3=O)O2)cc1OC` (configuration not stated) was tested, and the growth was -4.06% (active). With `COC(=O)[C@H](Cc1ccccc1)NNC(=O)c1csc([C@@H](C[C@H](C(C)C)N(C)C(=O)[C@@H](NC(=O)[C@H]2CCCCN2C)C2CC2)OC(C)=O)n1` the growth was 49.2% (inactive). `Clc1ccc(CSC(Cn2ccnc2)c2ccc(Cl)cc2Cl)cc1` (configuration not stated) was tested, and the growth was 57.9% (inactive). `C=CC1=C[C@@H]2[C@@H]3O[C@]4(CC[C@H](O4)[C@@H](C)C[C@@H](O)C3=O)C[C@H](O)C3=NCC[C@@]32CC1` was tested, and the growth was -95.8% (active). For `COC1CC2c3ccccc3C1C(C)=[N+]2C` (configuration not stated), the growth was 71.7% (inactive). With `Cc1cc(N(CCCl)CCCl)ccc1C=Nc1ccc(-c2csc(Cc3ccccc3)n2)cc1` the growth was 50.3% (inactive). With `N/C(=N/N=C/c1ccncc1)N[N+](=O)[O-]` the growth was 96% (inactive). `CCN1C(=O)C(=C/C=C/c2ccccc2)C(=O)N(CC)C1=O` was tested, and the growth was 96.8% (inactive). For `CC(=O)O[C@H](C[C@H](C(C)C)N(C)C(=O)[C@@H](NC(=O)[C@H]1CCCCN1C)C(C)C)c1cccc(C(=O)N[C@@H](Cc2ccccc2)C[C@H](C)C(=O)O)n1`, the growth was 27.6% (inactive).
